Screening results: PubChem, SRMLSC
NADH enzymes: blocks coupling enzymes of NAD/NADH assays. coupled PK/LDH NADH assays, four targets. IC50, µM (top dose mostly 10 µM), inactives show at the highest dose inhibition. 0.02% of 65,000 active. AID 774;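 active means single-dose screening hits from any of four coupled enzyme assays that gave an IC50 when retested across doses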;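 further: the DPM-DC format reads NADH fluorescence rather than 340 nm absorbance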
Spn PMK inh: blocks S. pneumoniae phosphomevalonate kinase. inhibition, % at 10 µM. 0.49% of 65,000 active. purified PMK, PK/LDH-coupled NADH absorbance 340 nm;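 active means top-ranked compounds by inhibition in the single 10 µM screen, taking a fixed number of the strongest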;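 further: 0% = full reaction with DMSO carrier and 100% = background rate without enzyme reaction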
Autofluor 339: intrinsic fluorescence of library compounds, ex339/em460 – biochemical, MLSMR library, data from DPM-DC assay, artefact control, profiling panel. compound autofluorescence, ex339/em460 nm, NADH buffer; hits give high values; 1 = no-compound wells, NADH background. fluorescence fold increase at 10 µM. 5.5% of 65,000 active. AID 709;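 active means at 10 µM, mean starting fluorescence two-fold or more over control wells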;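 further: signal is the first read of a kinetic run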
Spn MK inh: S. pneumoniae mevalonate kinase inhibition; 0.48% of 65,000 active; inhibition, % at 10 µM; purified MK, PK/LDH-coupled NADH absorbance 340 nm;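 active means ranked among the strongest by inhibition in the single 10 µM screen, a fixed top-ranked set picked for dose follow-up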
Abs 340nm: compound absorbs light at 340 nm; compound absorbance at 340 nm, fold over control; fold change at 10 µM; AID 708; 65,000 tested, under 10 active;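 active means at 10 µM dose, initial 340 nm absorbance at least 2 fold that of control wells; inactive means change under 2 fold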;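 further: initial absorbance extrapolated from kinetic A340 decline of NADH oxidation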
DPM-DC inhibit: inhibitors of Streptococcus pneumoniae diphosphomevalonate decarboxylase | calls only at 10 µM | 0.49% of 65,000 active | purified DPM-DC, PK/LDH coupled NADH fluorescence;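 active means the 320 compounds with the highest percent inhibition in the single-dose primary screen, excluding strongly autofluorescent ones, cut at about 32% in these data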;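 further: kinetic rate of NADH fluorescence loss reporting ADP formed by the decarboxylase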
* = called active by the depositor; i = inactive; . = no result given; + = active, no number; [ ] = remark or other dose. Hits are enriched below; roughly 6.8% of the tested compounds scored in any of these assays.

SMILES	NADH enzymes	Spn PMK inh	Autofluor 339	Spn MK inh	Abs 340nm	DPM-DC inhibit
CC(=O)Nc1cccc(-c2nc3ccc(NC(C)=O)cc3[nH]2)c1	5%	6	4.9*	4	1	.
CCC(C)NC(=O)CSC1=Nc2ccccc2C2=NC(CC(=O)NCc3ccc(F)cc3)C(=O)N12 (configuration not stated)	8%	8	2.8*	17	1	i
O=c1oc2c(CN3CCCCCC3)c(O)ccc2cc1-c1nc2ccccc2[nH]1	3%	5	4.7*	0	1.1	.
Brc1ccc(-c2cnc(-c3cccs3)o2)cc1	5%	7	5*	2	1.1	.
COc1ccc(S(=O)(=O)N(Cc2ccccc2)Cc2nc(-c3ccccc3)no2)cc1	4%	6	1.1	6	1	i
COc1ccc(CCn2c(=N)c(C(=O)N3CCN(C)CC3)cc3c(=O)n4ccccc4nc32)cc1	9%	11	1.6	15	1.1	i
CC(=O)c1cc(OC(=O)c2ccncc2)ccc1OC(=O)c1ccncc1	2%	0	1.1	6	1	i
COc1cc(CN2CCN(c3cccc(Cl)c3)CC2)cc(OC)c1OC	2%	3	1	3	1	i
Nc1cccc2c1C(=O)N(c1ccccc1)C2=O	2%	9	2.3*	0	1	+[fluoresces]
c1cncc(Nc2nc(-c3cccs3)cs2)c1	3%	0	1.1	7	1	i
O=c1c2c(nc3c(-c4cccc(Br)c4)c[nH]n13)CCCC2	7%	14	2.7*	0	1	i
O=C1CCC(c2ccccc2)N1C(=O)c1cccnc1 (configuration not stated)	2%	0	1	17	1	i
COc1ccccc1S(=O)(=O)Cc1ccc(C(=O)NC(C)c2ccc3c(c2)OCCO3)o1 (configuration not stated)	4%	11	1.1	0	1	i
COc1cccc(C2C(C(=O)c3cccs3)=C(O)C(=O)N2CCCn2ccnc2)c1OC (configuration not stated)	4%	7	0.99	11	0.99	i
COc1cc(OC)c(C2=NOC(C(=O)O)C2)cc1Cl (configuration not stated)	5%	2	1.2	4	1.1	i
CCOC1(OCC)N=C(N)C2(C#N)C(c3ccc(NC(C)=O)cc3)C12C#N (configuration not stated)	10%	14	0.99	2	1	i
N#Cc1c(-c2ccco2)cc(-c2ccccn2)nc1N	5%	6	3.7*	3	1.1	.
CC(C)Cn1c(-c2cccs2)nc2nc3ccccc3nc21	1%	2	3.9*	0	1.1	.
COc1ccc(CCn2c(=N)c(C(=O)NCc3ccco3)cc3c(=O)n4ccccc4nc32)cc1	4%	7	1.2	4	1	i
Cc1cc(NC(=O)c2cc3nc4c(c(C(F)(F)F)n3n2)CCc2ccccc2-4)no1	16%	23	2.2*	8	1.1	.
COC(=O)c1ccc(-n2nnnc2SCc2nn[nH]n2)cc1	4%	12	1	3	1.1	i
CN(C(=O)c1ccncc1)c1nnc(-c2cccnc2)s1	4%	12	1.1	0	0.99	i
COc1ccc2nc3oc(C(=O)N4CCN(c5ccccc5F)CC4)cc3cc2c1	2%	7	1.4	0	1	i
COc1ccc2c(c1OC)C(=O)N1C(C(=O)O)Cc3c([nH]c4ccccc34)C21 (configuration not stated)	4%	4	2.2*	1	1	i
Cc1ccc(Cl)cc1N1CCN(Cc2nnnn2C2CCCCC2)CC1	8%	25*	1.1	0	1	i
O=C(NC1CCCC1)C(c1ccco1)N(Cc1ccccc1)C(=O)c1csnn1 (configuration not stated)	3%	13	1	0	0.99	i
Cc1ccc2nc3c(cc(C(=O)NCCCn4ccnc4)n3C)c(=O)n2c1	2%	4	3.9*	0	1.1	.
Clc1ccc(-c2nc3nc4ccccc4nc3n2Cc2ccco2)cc1	0%	0	1.9	1	1.1	i
Cc1ccc(-c2nc3cc(N)ccc3o2)c(C)c1	3%	0	4*	6	1	.
